This note sets out measurements from PubChem BioAssay AID977607 (Broad Institute, 2014).

About 460 (31%) of roughly 1,500 compounds were called active. About 1% were inconclusive and are not listed.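 How the source made its calls: active means curve reaches 40% activation over neutral controls at an AC40 no higher than the top valid tested concentration; inconclusive means no clear call, values can overlap the other calls; inactive means signal moving opposite to the expected increase, and the rest.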 A selection follows. Measured potencies and affinities stand elsewhere.

The nature of this assay: GLuc-reported insulin release enhancers, glucose-stimulated beta cells – cell-based, INS-1E, Gaussia luciferase, luminescence, cherry-pick, set 2, dose response (AID 977607).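 Further: 0% = median of the plate neutral control wells.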 The settings on record: INS-1E GLuc insulin secretion reporter, 2-3 h, stronger effect = higher value; at 35 µM, 100% = signal doubled over neutral wells unless noted.
For the molecule `CC(C(=O)Nc1ccc2[nH]c(=O)[nH]c2c1)N1CCN(Cc2ccc3c(c2)OCO3)CC1` (centres undefined), the max activation was -27.3% [at 11 µM, 100% = signal doubled over neutral wells] (inactive). As to `O=C1NC(=O)C2(CCCCC2C2CCCCC2)N1` (centres undefined), the max activation is 32.9% [at 0.135 µM, 100% = signal doubled over neutral wells] (inactive). With `Cc1ccc(S(=O)(=O)N(C)c2nc3ccccc3n3c(C(C)C)nnc23)cc1`, the max activation is -16.3% [at 0.42 µM, 100% = signal doubled over neutral wells] (inactive). For `O=C(O)COc1ccccc1-c1ccccc1` the value was -20.7% [at 3.8 µM, 100% = signal doubled over neutral wells] (inactive); for `Cc1ccc(C(=O)Nc2cccc(C(=O)N/N=C/c3ccc(F)cc3)c2)cc1`, -21.7% [at 0.046 µM, 100% = signal doubled over neutral wells] (inactive). The value for `CCCCCCC1CCC(C(=O)Nn2c(C)nc3ccccc3c2=O)CC1` (centres undefined) was 26.8% [at 0.015 µM, 100% = signal doubled over neutral wells] (inactive).

In the case of `COc1ccccc1NS(=O)(=O)c1cccc(C(=O)N/N=C/c2c(C)nn(-c3ccccc3)c2N2CCCC2)c1`, the max activation is -50.5% (inactive).

As to `Cc1nn(-c2ccccc2)c(N2CCCC2)c1/C=N/O`, the max activation was -12.4% [at 0.046 µM, 100% = signal doubled over neutral wells] (inactive). The value for `CC(C)NC(=O)OC[C@H]1O[C@H](C#Cc2ccc(C(C)(C)C)cc2)C=C[C@H]1O` was 54.1% (inactive). The value for `CC(C)NC(=O)C1(C)CN(S(C)(=O)=O)CC(=O)N1CCCN1CCOCC1` (centres undefined) was -19.6% [at 0.015 µM, 100% = signal doubled over neutral wells] (inactive); that for `O=C(O)c1ccc(-n2nnnc2SCc2cccc(Br)c2)cc1` was -16.4% [at 0.135 µM, 100% = signal doubled over neutral wells] (inactive); that for `O=C(O)c1ccc(-n2nnnc2SCc2ccccc2Br)cc1` was 24.2% (inactive). Regarding `O=C(Nc1ccc(F)cc1)C1COc2ccccc2O1` (centres undefined), the max activation is -26.7% (inactive).

Regarding `Cc1ccc(CS(=O)Cc2ccc(C(=O)NCc3ccccc3)o2)cc1` (centres undefined), the max activation is 8.81% [at 1.2 µM, 100% = signal doubled over neutral wells] (inactive). With `Clc1ccc(OCCn2ccnc2)c(Cl)c1`, the max activation was 53.2% (inactive). For `COc1ccc(/C=C/c2noc(-c3ccccc3OC(C)=O)n2)cc1`, the max activation was -25.1% (inactive). In the case of `O=C(COc1cccc2c1CCNC2=O)NC1CCCCC1`, the max activation is -23.7% [at 1.2 µM, 100% = signal doubled over neutral wells] (inactive). For the molecule `CCCCOc1ccc(C2=NNC(=O)CC2)cc1`, the max activation was -15.4% [at 3.8 µM, 100% = signal doubled over neutral wells] (inactive). With `COCCNc1nc(N2CCCCC2)c2cnn(C)c2n1`, the max activation is -16.6% [at 0.42 µM, 100% = signal doubled over neutral wells] (inactive). Regarding `Cc1c(P(=S)(c2ccccc2)c2ccccc2)[n+]2ccccc2n1C/C=C/c1ccccc1`, the max activation is -32.8% (inactive). Regarding `O=C(Nc1ccc(C(=O)N2CCCC2)cc1)c1cccc(C(F)(F)F)c1`, the max activation was -13% [at 0.015 µM, 100% = signal doubled over neutral wells] (inactive).

`O=c1[nH]c2ccccc2nc1-c1nnnn1C1CCCC1`: the max activation is -11.7% (inactive). In the case of `COc1ccc(CN2CCOC2=O)cc1OC`, the max activation is -24.4% [at 0.046 µM, 100% = signal doubled over neutral wells] (inactive).

Consider `COc1ccc(-c2nc(N)ncc2-c2ccc(OC)c(OC)c2)c(O)c1`, for which the max activation was -26.8% [at 0.046 µM, 100% = signal doubled over neutral wells] (inactive). In the case of `COc1ccc(CNC(=O)CCn2c(=O)oc3ccccc32)c(OC)c1`, the max activation was -18.2% [at 3.8 µM, 100% = signal doubled over neutral wells] (inactive). Regarding `O=C([C@H]1O[C@@H](n2ccc(=O)[nH]c2=O)[C@H](O)[C@@H]1O)N1CCN(c2ccc(Cl)cn2)CC1`, the max activation is -17.9% [at 1.2 µM, 100% = signal doubled over neutral wells] (inactive). The value for `CS(=O)(=O)N1CCCCC1c1cc(C(=O)Nc2cccc(C#N)c2)no1` (centres undefined) was -20.8% [at 0.135 µM, 100% = signal doubled over neutral wells] (inactive); that for `COc1ccc(C2=NOC(C(=O)Nc3cccnc3)C2)cc1OC` (centres undefined) was 36.7% [at 11 µM, 100% = signal doubled over neutral wells] (inactive); that for `COc1ccc(-c2noc(CCC(=O)Nc3cccnc3)n2)cc1OC` was 10.9% (inactive).

For the molecule `CCC(CC)NC(=O)c1ccccc1Oc1ccccc1`, the max activation was -14.5% [at 0.046 µM, 100% = signal doubled over neutral wells] (inactive).

Take `CC(=O)c1ccc2c(c1)N(Cc1ccccc1)C(=O)C(C)S2` (centres undefined): the max activation is -15.7% [at 3.8 µM, 100% = signal doubled over neutral wells] (inactive).

Consider `CC(C)(C)c1ccc(C#C[C@@H]2C=C[C@H]3OC(=O)CC/C=C/CCC(=O)OC[C@H]3O2)cc1`, for which the max activation is -35.6% [at 3.8 µM, 100% = signal doubled over neutral wells] (inactive).

As for `CCOC(=O)C1=C(COC(=O)c2cccs2)NC(=O)NC1C` (centres undefined), the max activation was 39.2% [at 11 µM, 100% = signal doubled over neutral wells] (inactive).

Turning to `CCOc1cc(NC(=O)c2ccco2)c(OCC)cc1NC(=O)c1cc(OC)c(OC)c(OC)c1`, the max activation is 33.6% (inactive). For `Cc1ccc(C2(C)NC(=O)N(CC(=O)Nc3ccc(-c4nc5ccc(C)cc5s4)cc3)C2=O)cc1` (centres undefined) the value was -34.8% (inactive); for `Cc1ccnc(NC(=O)CNC(=O)c2ccco2)c1`, -26.8% [at 3.8 µM, 100% = signal doubled over neutral wells] (inactive). For `COc1ccc(-c2c(NC(=O)c3ccco3)oc3ccc(Cl)cc3c2=O)cc1`, the max activation was -15.5% [at 0.42 µM, 100% = signal doubled over neutral wells] (inactive).

`Cc1ccc2sc(-c3ccc(NC(=O)c4cc(-n5cnnc5)ccc4Cl)cc3)nc2c1`: the max activation was 38.9% (inactive). On to `Cc1c(Cc2ccccc2)sc(NC(=O)c2ccco2)c1C(N)=O`, for which the max activation is -16.3% [at 0.015 µM, 100% = signal doubled over neutral wells] (inactive).
